HttQ103 aggreg – reduces HttQ103-GFP aggregates in PC12 cells; PC12 HttQ103-GFP aggregates, Acumen cytometry, 40 h; Potency, µM (highest dose often 46.1 µM), for the others: at the highest dose activity change, negative = inhibition, actives largely listed as inhibitors; 220,000 tested, 1.1% active; AID 1688; note: potency is the fitted concentration of half-maximal effect; % is set by controls: 0 for no effect and ±100 for the full control effect; nearly all actives have a fitted effect of over 60% in size
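Multiplexed with ATP-based cell death, this channel scores GFP aggregates in PC12 cells expressing inducible HTTex1-Q103-GFP. Induction used 100 nM tebufenozide; compounds were tested in concentration series.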
PNC assembly inh – perinucleolar compartment assembly inhibition; PC3M PTB-GFP, PNC prevalence imaging, 16 h; active compounds read low; activity change (PNC), negative = inhibition, % at 10 µM; 140,000 tested, 3.1% active;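 active = readout at or below -70, meaning at least 70% loss of cells showing the perinucleolar compartment, a nuclear body marking cancer cells; inconclusive = readout between -30 and a set limit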;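 note: plate controls were DMSO wells for no effect and camptothecin positive control wells for full effect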
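Read-out is percentage of cells bearing a perinucleolar compartment, from automated 20x imaging of fixed, Hoechst-stained PC3M PTB-GFP cells. Cells were seeded 4 h, then exposed 16 h to compound (23 nl of library stock) in duplicate plates.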
HTT cytoprotect – cytoprotection in Huntington HTT-Q103 PC12 cell model; PC12 HTT-Q103 induced, cytoprotection, ATP luminescence, 40 h; Potency, µM (doses to about 56.4 µM), inactives show cytoprotection (ATP increase), most hits filed as activators; 230,000 tested, 0.14% active; note: potency is the fitted concentration of half-maximal effect; % of control where 0% means no effect; nearly all actives have a fitted effect of over 45% in size
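Compounds added alongside 100 nM tebufenozide, which induces toxic Q103 huntingtin exon 1-GFP in stable PC12 cells; surviving cells quantified by luminescent ATP measurement. Medium: phenol red-free DMEM, 5% equine and 5% calf serum.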
Numbers without * were called inactive; ? = inconclusive; · = not tested or not shown; [ ] = remark or other dose. This excerpt belongs to a sample that is enriched for hits. Unless noted, calls come from the whole dose curve; as a rule, active = well fitted curve in the direction sought with a large enough effect; inconclusive = small, poorly fitted or top-dose-only effect, or another doubt; inactive = no such curve, though single readings can be large; an effect the other way counts as inactive or inconclusive.

SMILES	HttQ103 aggreg	PNC assembly inh	HTT cytoprotect
O=C(Nc1ccccc1)C1=C[C@H](c2coc3ccccc3c2=O)C[C@H](OCc2ccc(CO)cc2)O1	8.3%[9.22 µM]	·	-10.3%[10 µM]
CCOC(=O)NC(=O)COC(=O)c1ccc(O)cc1	-10.9%	·	-47.8%
Cc1cc(C)nc(N2CCN(C(=O)CCC(=O)Nc3nnc(CC(C)C)s3)CC2)n1	13.8%[9.22 µM]	·	-39.1%[10 µM]
CCOC(=O)C1=C(Cn2cnc3ccccc32)NC(=O)NC1c1cc(C)ccc1C (centres undefined)	-14.4%	-27.8	-5.7%
CCCC(c1nnnn1Cc1ccc(F)cc1)N1CCN(CC)CC1 (centres undefined)	?	·	-64.0%[10 µM]
Cn1c(SCC(=O)c2ccccc2)nnc1-c1ccco1	-14.2%	-11.6	7.0%[1.9 µM]
O=C(NCc1cccs1)C1CCCN1C(=O)Nc1ccc(Cl)cc1 (centres undefined)	16.0%	·	23.7%[10 µM]
CC(=O)c1cc(C#N)c(NCc2cc(-c3ccccc3)no2)nc1C	8.9%	·	-21.1%
CCOC(=O)C1CCN(Cc2nc(-c3ccc(OC)c(OC)c3)no2)CC1	-4.7%	-25.9	-5.0%
Cc1ccccc1OCc1nc2ccccc2c(=O)n1/N=C/c1ccco1	22.4µM*	?	-25.4%[10 µM]
CCc1ccc(CCC(=O)Nc2ncc(Cc3ccccc3Cl)s2)o1	-0.8%	-91.0*	-71.7%[10 µM]
Cc1cc(Nc2c(C#N)c(N)nn2C)ccc1F	-15.1%	·	4.5%[10 µM]
Cn1c(=O)c2ncn(CC(=O)NCCOc3ccccc3)c2n(C)c1=O	-14.7%	25.7	8.3%
CC1(C)OC2OC(C(=O)N/N=C/c3cc(Br)ccc3O)C3OC(C)(C)OC3C2O1 (centres undefined)	10µM*	?	16.4%[10 µM]
CN1CC2([N+](=O)[O-])CC=C(Oc3ccccc3)C([N+](=O)[O-])(C1)C2 (centres undefined)	-10.5%	-20.0	-12.3%
O=C(Nc1cc(Cl)ccc1O)c1cc2n(n1)C(C(F)(F)F)CC(c1ccc3c(c1)OCO3)N2 (centres undefined)	9.8%	-84.2*	-23.5%[10 µM]
O=C(NCc1ccccn1)c1coc(=O)c(Br)c1	26.4%	-87.0*	0.7%[10 µM]
Cn1c(=O)c2c(nc(Br)n2CC(=O)C23CC4CC(CC(C4)C2)C3)n(C)c1=O	-9.3%	?	-2.0%[0.074 µM]
O=C(COC(=O)c1ccc(S(=O)(=O)NCc2ccco2)cc1)Nc1ccccc1OC(F)F	2.5%	-101.4*	-13.7%[10 µM]
COc1ccc(C(=O)Cc2ccccc2)cc1OC	5.2%	-83.9*	·
c1ccc(OCc2nnc3n2CCCCC3)cc1	-6.2%[9.22 µM]	·	-3.6%[10 µM]
O=C(NCCc1ccc2c(c1)OCCO2)c1cccc(F)c1	-23.5%	29.2	16.6%[10 µM]
O=C(CCC(=O)N(CC(=O)NC1CCCC1)Cc1ccc2c(c1)OCO2)Nc1ccccn1	1.4%	-94.0*	4.3%
CCCCCOC(=O)C1C(c2ccccc2)C(C(=O)O)C1c1ccccc1 (centres undefined)	25.6%	-1.3	·
COC(=O)c1ccc(-n2nnnc2SCC(=O)N2CCCCC2)cc1	-1.8%[9.22 µM]	-14.3	-5.9%
SMILES	HttQ103 aggreg	PNC assembly inh	HTT cytoprotect
Cc1ccc(Cn2c(SCCN3CCOCC3)nc3c2c(=O)n(C)c(=O)n3C)cc1	29.7%	-80.6*	-12.0%[0.074 µM]
CCN(CC)Cc1c(O)ccc2c(=O)c(-c3ccc4c(c3)OCCO4)coc12	11.2µM*	-14.6	12.3%[10 µM]
Cn1c(=O)c(NCCc2ccccc2)c2c3c(cccc31)C(=O)c1ccccc1-2	10µM*	-12.5	-19.4%
Cc1ccc(C(=O)NNC(=O)Cn2nnc3ccccc32)cc1	11.5%[9.22 µM]	·	10.1%[10 µM]
O=C(Nc1nncs1)c1cccc(S(=O)(=O)N2CCOCC2)c1	-12.8%	10.2	25.5%
CCCCNS(=O)(=O)c1ccc(NS(=O)(=O)c2c(C)cc(C)cc2C)cc1	7.5%	-6.8	14.3%[10 µM]
Cn1cccc1/C=N/n1c(-c2ccc(Cl)cc2Cl)n[nH]c1=S	2.8%	14.8	?
COc1ccc(-c2nn(-c3ccccc3)cc2C(=O)NC(=S)NNC(=O)c2ccncc2)cc1	10µM*	·	17.1%
COc1ccc(C(O)P(=O)(OCCC(C)C)c2ccc(N(C)C)cc2)cc1OC (centres undefined)	-16.4%[9.22 µM]	·	-13.1%[10 µM]
Cc1ccc(SC(=O)c2c(C)noc2-c2cc(C)on2)cc1	16.7%[9.22 µM]	·	37.0%[10 µM]
Cc1cccc(-n2c(SCC(=O)N3CC(=O)Nc4ccccc43)nc3ccccc3c2=O)c1	19.2%	·	2.7%
CC(C)(C)c1cc[n+](-c2nc([O-])sc2C=O)cc1	8.7%	-113.4*	·
N#Cc1c(-c2ccccc2)c(C#N)c2nc3ccccc3n2c1N	-19.2%	?	2.2%[10 µM]
Cc1nn(C)cc1CNC(=O)c1cccc(F)c1	-22.4%	-98.0*	0.0%[0.074 µM]
Brc1cc2c(cc1Br)OCCOCCOCCOCCO2	-6.9%	·	-34.9%
O=C(CSc1nnc(SCc2ccc(Cl)cc2)s1)N1CCOCC1	28.1%[9.22 µM]	-16.0	11.6%
CCc1cccc(CC)c1NC(=S)Nc1cccc(Cl)c1Cl	1.2%[9.22 µM]	·	-13.3%[10 µM]
Cc1nn(Cc2ccccc2)c(Cl)c1/C=N/NC(=O)c1cccnc1	5.9%	-4.8	·
COc1ccc(CCn2c(C)ccc2C)cc1OC	2.8%	-100.0*	-5.5%[10 µM]
CC(=O)C1=C(O)C(=O)N(CCCO)C1c1ccccc1 (centres undefined)	4.1%	?	18.7%
CCOc1cccc(OCCn2cnc3ccccc3c2=O)c1	3.6%	-90.7*	-6.5%[10 µM]
Cc1ccc2c(c1)c1c(n2CC(O)CN2C(=O)CNC2=O)C(=O)CCC1 (centres undefined)	2.3%	-8.0	-10.2%
C/C=C/C(=O)OCC(=O)Nc1c(Cl)cccc1Cl	-5.5%	7.3	-19.0%
C/C(CCC(=O)O)=N/Nc1ccc([N+](=O)[O-])cc1[N+](=O)[O-]	1.4%	-86.9*	-4.4%[10 µM]
COc1cccc(-c2nnc(NC(=O)c3ccc(S(=O)(=O)N4CC(C)OC(C)C4)cc3)o2)c1 (centres undefined)	3.98µM*	-3.3	-32.5%[10 µM]
SMILES	HttQ103 aggreg	PNC assembly inh	HTT cytoprotect
CCOC(=O)c1sc(NC(=O)c2ccncc2)c(C#N)c1C	20µM*	-3.7	·
O=C(Nc1nccs1)C12CC3CC(C1)CC(C(=O)Nc1nccs1)(C3)C2	-28.1%	-88.3*	-9.6%
Cc1ccc(OCCn2cnc3ccccc3c2=O)c([N+](=O)[O-])c1	12.0%	-15.2	6.9%[0.074 µM]
O=C(CNC(=O)c1cccs1)NCC(=O)OCc1ccccc1Cl	16.5%	-82.6*	-12.6%
N/C(=N\NC(=O)c1ccc(Cl)cc1)c1cnccn1	21.8%[9.22 µM]	·	-1.0%[10 µM]
CCCN1CN(CCc2ccccc2)CNC1=S	-16.3%	-4.4	11.3%[10 µM]
Cc1nn(-c2ccccc2)c(Cl)c1C(=O)OC(C)C(=O)NC(=O)NC1CCCCC1 (centres undefined)	11.2µM*	22.0	-55.9%
c1ccc(CN2CCOCCOCCOCCOCC2)cc1	-13.4%[9.22 µM]	·	8.7%[10 µM]
COc1ccc(OC)c(S(=O)(=O)N2CCC(C(=O)NCCc3ccccc3)CC2)c1	6.1%	-23.3	-20.7%
COc1cc(C(=O)OCC(=O)N2CCCCC2C)cc(NC(=O)c2cccs2)c1OC (centres undefined)	?	·	-55.6%
CCOC(=O)CC(=O)CSc1nc2c(sc(=S)n2-c2ccc(OCC)cc2)c(=O)[nH]1	-2.8%	-8.2	·
O=C1c2ccccc2S(=O)(=O)N1CC(O)COc1ccc(Cl)cc1 (centres undefined)	9.5%	-16.7	-14.1%
O=C(CCN1CCN(CCO)CC1)Nc1ccc(C2CCCC2)cc1	17.1%[9.22 µM]	·	-30.4%
COc1ccc(OC)c(NC(=O)c2cc3n(n2)C(C(F)(F)F)CC(c2ccc4c(c2)OCO4)N3)c1 (centres undefined)	5.9%	-23.8	-36.0%
O=C(CN1CCOCC1)Nc1nc2ccc(F)cc2s1	16.1%[9.22 µM]	11.6	-11.0%

Screening data deposited in PubChem by National Center for Advancing Translational Sciences (NCATS).
